{"source": "PubChem BioAssay AID1508600", "about": "(Functional Genomics Laboratory (NCATS/FGL), 2020)", "note": "Hit rate of the full screen: of about 53,000 sequences, about 3,700 (7%) were called active.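 The calls were made as follows: active = gene knockdowns whose robust z-score for IL-1 alpha signal is at least 2 or at most -2, so actives lie on both sides; inactive = the rest.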 Many of the other results were omitted from the sample, so actives are more common in it than they were."}
{"assay": "Components of the Cytosolic LPS Sensing Pathway: Gene Identification via Genome-wide siRNA Screen;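 also: robust z of the log signal after scaling to non-targeting control siRNA wells of the plate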", "conditions": "RAW264.7 macrophages, IL-1a HTRF, actives lie on both sides, screened at 100 nM (by protocol), cells primed 5 h with Pam3CSK4 first", "method_in_brief": "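Knockdown: 100 nM siRNA, 48h, RAW264.7. Stimulation: Pam3CSK4 5 h, then LipidA via TransIT-TKO 24 h. Output: supernatant IL-1a HTRF, negative-control-normalized, log robust z-score; viability by CellTiter-Glo.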"}
{"sequence": "GGGAAUUUGGGCAUGAUCATT against Olfr44", "z-score": "-2.02 (active)"}
{"sequence": "GGCAACUGCCUUUACCAUATT against Tceanc2", "z-score": "1.67 (inactive)"}
{"sequence": "GGACUAGUCCUAAGAAGAGTT against Rbmxl2", "z-score": "-1.27 (inactive)"}
{"sequence": "GGUUCCUAAGGAUGAACUUTT against Akr1c14", "z-score": "-0.186 (inactive)"}
{"sequence": "GACAGUGAAGGCUUGCCAUTT against 1700019M22Rik", "z-score": "-0.45 (inactive)"}
{"sequence": "GGACAAUAGGAGCCUUUAATT against Vmn1r211", "z-score": "0.125 (inactive)"}
{"sequence": "GGACCCUGCUUUUUAAAAATT against Harbi1", "z-score": "0.293 (inactive)"}
{"sequence": "GGGACAAUCAACACAAAAUTT against Ythdf3", "z-score": "0.172 (inactive)"}
{"sequence": "CCUAGAAAUGAUUGUUGUUTT against Ncapg2", "z-score": "1.98 (inactive)"}
{"sequence": "GGUCCUACUUACUACUGCCTT against Fam83h", "z-score": "0.265 (inactive)"}
{"sequence": "GGACUGUGCAGUUAUUGUCTT against Psma6", "z-score": "-2.17 (active)"}
{"sequence": "CCCAUGCUAUCAAUCAUUUTT against Olfr308", "z-score": "2.51 (active)"}
{"sequence": "CGAAUGUCCUGGAAGCAAATT against Olfr142", "z-score": "-0.0904 (inactive)"}
{"sequence": "GCCUAUCCGACAACUUAGUTT against Slc25a17", "z-score": "0.136 (inactive)"}
{"sequence": "GGAAGUUUGAGUUUGAGCUTT against Fbxl21", "z-score": "1.79 (inactive)"}
{"sequence": "GGAACAUGACAUUUUUGUCTT against Smdt1", "z-score": "-0.561 (inactive)"}
{"sequence": "GGCUUUUCGUUGUAAAUCATT against 9930111J21Rik2", "z-score": "0.735 (inactive)"}
{"sequence": "GCCAAGGGUUUGAAAGCCATT against Tpm1", "z-score": "-0.949 (inactive)"}
{"sequence": "GGAGGUAAAGGAAAACUCUTT against Fmo1", "z-score": "0.27 (inactive)"}
{"sequence": "GGCAAUCAUUGGACUAUACTT against Nckap1", "z-score": "-2.81 (active)"}
{"sequence": "GGAAAGCACCCAAGAAAUGTT against Gspt1", "z-score": "-0.915 (inactive)"}
{"sequence": "GGUUUCGUAUAAAUUCUCUTT against Ank", "z-score": "1.53 (inactive)"}
{"sequence": "GCACCUCUGACAAGGUUCUTT against Plin1", "z-score": "2.65 (active)"}
{"sequence": "CCUCAUUGUUUUAUACCCUTT against Olfr1140", "z-score": "0.309 (inactive)"}
{"sequence": "GGAAUUAUGAUGUAGACAGTT against Garre1", "z-score": "0.662 (inactive)"}
{"sequence": "GGACAUUGUUGUCCAAACUTT against Sptb", "z-score": "-2.24 (active)"}
{"sequence": "GCGAUAUUAACUAUGGAGATT against Gpr149", "z-score": "-0.601 (inactive)"}
{"sequence": "GGGAAAAAGAACAAGAUCATT against Cep57l1", "z-score": "-0.799 (inactive)"}
{"sequence": "GGGCAAUCUGAGCAAUUGUTT against Wnt7b", "z-score": "-0.213 (inactive)"}
{"sequence": "GGAUGGCUACCGAAAAAAUTT against Eif3c", "z-score": "0.967 (inactive)"}
{"sequence": "GGCUCCUGGUUCUACAUCCTT against Itpr2", "z-score": "-2.54 (active)"}
{"sequence": "GGACUUGACCCUGUCUUUGTT against Ostm1", "z-score": "0.871 (inactive)"}
{"sequence": "GCUAACUGAGCUGCCGGAATT against Lrrn3", "z-score": "0.264 (inactive)"}
{"sequence": "GCAGCUCUAGGUGUUCAGUTT against Gjc3", "z-score": "0.955 (inactive)"}
{"sequence": "GGACACAGCAAGAAGAUACTT against Wfdc12", "z-score": "-1.79 (inactive)"}
{"sequence": "GGAUAGUCAUCAACAGAGCTT against Psma7", "z-score": "-2.42 (active)"}
{"sequence": "GGUCUCCAUCACAUUCAAGTT against BC024139", "z-score": "1.19 (inactive)"}
{"sequence": "GGAAACCUACCAAGAAACGTT against Fam234a", "z-score": "-0.293 (inactive)"}
{"sequence": "GGCCAGAUGACCUUGUCAUTT against Sult1e1", "z-score": "-1.23 (inactive)"}
{"sequence": "CCCAGCUUUCAUCCUUUGUTT against Emc7", "z-score": "0.237 (inactive)"}
{"sequence": "GGUUAUGUCGCUAAGGAAATT against Tmem50a", "z-score": "-0.392 (inactive)"}
{"sequence": "CCACUGUCCCUAAGGUACUTT against Olfr161", "z-score": "-0.292 (inactive)"}
{"sequence": "GGGUUUGAACUGGUGAUUGTT against Cenpp", "z-score": "-0.525 (inactive)"}
{"sequence": "GCGGCAGUAAAUUGUGAGGTT against Grin3b", "z-score": "1.4 (inactive)"}
{"sequence": "GGGAACCAGCCAGUUCAAGTT against Ap1g2", "z-score": "1.39 (inactive)"}
{"sequence": "CGGCGGUGUGUUGUUUUAGTT against Hmces", "z-score": "0.36 (inactive)"}
{"sequence": "GGAGUAGAUUUAAAAGGCATT against 4933440M02Rik", "z-score": "0.145 (inactive)"}
{"sequence": "GGCACUCAGGAACUUCCUGTT against Eci3", "z-score": "-2.05 (active)"}
{"sequence": "GCAUAUCCUAAACACUGUUTT against Pqlc3", "z-score": "-0.966 (inactive)"}
{"sequence": "GGAUUAUAUGCCAAGUGAUTT against Phyh", "z-score": "0.179 (inactive)"}
{"sequence": "GGUGUGUAAUGUGCGUGAGTT against Ephb3", "z-score": "1.11 (inactive)"}
{"sequence": "GGAGCUGACAGAGAGAUUCTT against Ankrd40", "z-score": "-2.77 (active)"}
{"sequence": "CGUAGACAUGGCCUUUUUUTT against Dipk1c", "z-score": "-0.863 (inactive)"}
{"sequence": "GGUGCAGAAGCUCAAGUUCTT against Cpne2", "z-score": "2.44 (active)"}
{"sequence": "GCGAGGAAAGAGCACUGUATT against Fam107a", "z-score": "-0.103 (inactive)"}
{"sequence": "CCUCCGGAGUAUAAACAAUTT against Nr1i3", "z-score": "0.21 (inactive)"}
{"sequence": "GGAUGCUCUCUUAAAUGGATT against Gbp6", "z-score": "0.327 (inactive)"}
{"sequence": "CCUAAAGAAGGUCUAUGCCTT against Tmbim6", "z-score": "-0.0538 (inactive)"}
{"sequence": "GACAAGCUGUGGAGAAGUGTT against Lce1b", "z-score": "0.298 (inactive)"}
{"sequence": "GGAGCAUCUCCUCAUGGAUTT against Actl11", "z-score": "2.08 (active)"}
{"sequence": "CCUCCAGAUAACAAAUGCATT against Dlx3", "z-score": "0.335 (inactive)"}
{"sequence": "GACCUUGGUUAUUCUACAGTT against Olfr1087", "z-score": "-1.14 (inactive)"}
{"sequence": "GGAGACUAUCCUCAUUAUUTT against Smarca4", "z-score": "0.36 (inactive)"}
{"sequence": "GGUUUAAUUCUUGUCUUGUTT against Pvt1", "z-score": "-0.928 (inactive)"}
{"sequence": "GGGUUUUAUCAGCUAAAAATT against Plppr4", "z-score": "2.29 (active)"}
{"sequence": "GCUGAACCAAACCCAAAUGTT against Snph", "z-score": "0.00664 (inactive)"}
{"sequence": "GGCAGUAUUGACUCCUACCTT against 6430548M08Rik", "z-score": "-0.973 (inactive)"}
{"sequence": "GGCGGGUAGAUAUCAUGGGTT against Stn1", "z-score": "0.902 (inactive)"}
{"sequence": "GGACCAGACAGGAAGUAUUTT against Snx20", "z-score": "2.3 (active)"}
